MCF10A rerep = DNA re-replication induction in MCF 10a cells. AID 624296. Potency, µM (top dose mostly 46.1 µM), without a hit: at the highest dose activity, positive = re-replication, hits mostly activators. 350,000 tested, 2.9% active. MCF 10A DNA re-replication, Hoechst nuclear intensity, 48 h; also: % of control where 0% means no effect; nearly all actives have a fitted effect of over 50% in size
KB-3-1 cytotox = KB-3-1 parental cell cytotoxicity. KB-3-1 viability, CellTiter-Glo ATP luminescence, 72 h. AID 1347075. Potency, µM (doses to about 46.1 µM), most hits filed as cytotoxic. 400,000 tested, 1.4% active; also: % is scaled to controls: 0 for no effect and ±100 for the full control effect; nearly all actives have a fitted effect of over 60% in size
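Here the drug-naive KB-3-1 line serves as comparator for MDR sub-line selectivity; cells received compound titrations, 72 h at 37 °C, then CellTiter-Glo readout.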
KB-V1 MDR tox = kills drug-selected multidrug resistant KB-V1 cells | KB-V1 MDR cells viability, CellTiter-Glo, 72 h | Potency, µM (top dose mostly 46.1 µM), hits mostly cytotoxic | 400,000 tested, 3.4% active | AID 1347076; also: % is scaled to controls: 0 for no effect and ±100 for the full control effect; nearly all actives have a fitted effect of over 60% in size
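Cytotoxicity via CellTiter-Glo luminescence after 72 h compound exposure at 37 degrees C. Cells: drug-selected KB-V1 line, DMEM phenol-red free plus 10% FBS. Compounds tested at multiple concentrations; normalized data fitted to concentration-effect curves.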
SW480 rerep = induces DNA re-replication in SW480 colon adenocarcinoma cells. SW480 DNA re-replication, Hoechst DNA content imaging, 48 h. Potency, µM (doses to about 46.1 µM), without a hit: at the top dose re-replication activation, hits mostly activators. 340,000 tested, 1.8% active; also: % of control where 0% means no effect; nearly all actives have a fitted effect of over 55% in size
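Compounds, transferred as 23 nL by pin tool, were incubated with cells for 48 hr; DNA content per nucleus was then quantified by Hoechst staining and fluorescence plate imaging.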
ELG1 DNA repair = blocks ELG1-dependent DNA repair in HEK293T cells; AID 504467; Potency, µM (series often up to 46.1 µM), for the others: at the top dose activity change, negative = inhibition, most hits filed as inhibitors; HEK293T ELG1-luciferase reporter, luminescence, 16 h; DNA damage induced by 5-fluorouridine; 330,000 tested, 2.3% active; also: % is scaled to controls: 0 for no effect and ±100 for the full control effect; nearly all actives have a fitted effect of over 55% in size
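In this reporter screen, reduction of luminescence relative to DMSO vehicle indicated activity. Compounds and 5-fluorouridine were added together to 2,000 cells per well, incubated for 16 hr at 37 °C, then developed with ONE-Glo.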
Numbers without * were called inactive; i = inactive; ? = inconclusive; . = not tested or not shown; ! = repeats disagree. Only some compounds are listed: those with a hit (about 8.1% of all), similar ones and a draw of the others. Calls follow the shape of the dose curve; as a rule, active = well fitted curve in the direction sought with a large enough effect; inconclusive = small, poorly fitted or top-dose-only effect, or another doubt; inactive = no such curve, though single readings can be large; an effect the other way counts as inactive or inconclusive. Potency is read from the fitted curve at half-maximal effect.

SMILES	MCF10A rerep	KB-3-1 cytotox	KB-V1 MDR tox	SW480 rerep	ELG1 DNA repair
COCCCNC(=O)c1ccc(Cn2c(=O)c3ccccc3n(Cc3ccccc3C)c2=O)cc1	119%	?	?	15%	?
O=C(c1ccc2ccccc2c1)C1CCCN(S(=O)(=O)c2cccnc2)C1 (stereo unspecified)	16%	i	16µM*	4%	?
CCN(CC)c1ccc(C(=O)N/N=C(\C)c2ccc(O)cc2)cc1	8.2µM*	13µM*	i	-4%	-9%
C=CCOC(=O)/C(=C\c1ccccc1)NC(=O)c1ccco1	-1%	i	?	0%	0%
CCN1CCCC1CNC(=O)Cn1ncc2c(=O)oc3ccc(C)cc3c21 (stereo unspecified)	3%	i	i	-9%	-2%
CC1=NN(C(=O)c2ccncc2)C(=O)C1N=Nc1ccc2ccccc2c1 (stereo unspecified)	12%	?	6.5µM*	24%	.
Cn1c(NC(=O)COc2ccccc2)cc(=O)n(C)c1=O	-6%	i	i	8%	0%
Cc1cc([N+](=O)[O-])nn1Cc1ccc(C(=O)N/N=C/c2ccc(O)cc2O)cc1	?	?	?	?	-14%
c1ccc2oc(-c3[nH]ncc3CN3CCC(N4CCSCC4)CC3)cc2c1	23µM*	i	i	-6%	0%
COc1ccc(/C=C/C(=O)N(C)C2CCS(=O)(=O)C2)cc1OC (stereo unspecified)	-6%	i	i	-12%	10%
COc1ccc(NC(=O)c2nnn(Cc3ccc(Br)cc3F)c2N)c(OC)c1	.	i	i	.	.
Cc1ccc(C(=O)Cc2ccccc2)o1	1%	i	i	1µM*	28%
COc1ccc(N2CCN(C(=O)CSc3nnc4c(C)cc5c(C)cc(C)cc5n34)CC2)cc1	2%	i	?	11%	?
CCc1ccc2oc(-c3ccc(NC(=O)c4cc(OC)c(OC)c(OC)c4)cc3)nc2c1	.	i	i	.	.
Cc1cc(C)c(C#N)c(N2CCOCC2)n1	-1%	i	?	0%	?
CCOc1ccc2c(c1)ncn2Cc1ccccc1	-7%	i	?	-2%	?
O=C(CNC(=O)c1cccc(Br)c1)N/N=C/c1cc(Br)cc(Br)c1O	-2%	i	i	-7%	-27%
COc1ccc(-c2nc(CS(=O)CC(=O)NCCc3ccc(Cl)cc3)c(C)o2)cc1OC (stereo unspecified)	.	i	i	.	.
COc1cc(NS(=O)(=O)c2ccc(Br)s2)cc(OC)c1	5%	?	16µM*	1%	-4%
O=C(/C=C/c1ccc2ccccc2n1)c1cc(Cl)ccc1O	12%	i	i	11%	?
COc1ccc(N2CCN(C(=O)CSc3nc(C)cs3)CC2)cc1	0%	i	i	18µM*	-12%
Cc1ccc2[nH]c3c(=O)n(CC(=O)Nc4ccccc4N4CCN(C)CC4)ncc3c2c1	?	i	i	21µM*	?
Cc1c(C(=O)Nc2ccc(-c3nnc4n3CCCCC4)cc2)oc2ccc(Br)cc12	5%	i	8.2µM*	-15%	?
Cc1nn(Cc2cccc(C(=O)NC(C)c3ccc(C(C)(C)C)cc3)c2)c(C)c1[N+](=O)[O-] (stereo unspecified)	?	?	6.5µM*	10%	?
CCCCn1c(N)c(N(CC(C)C)C(=O)c2ccc(N3C(=O)CCC3=O)cc2)c(=O)[nH]c1=O	-3%	i	i	-8%	-1%
SMILES	MCF10A rerep	KB-3-1 cytotox	KB-V1 MDR tox	SW480 rerep	ELG1 DNA repair
COc1ccccc1NC(=O)CN(Cc1ccco1)C(=O)c1cncc(Br)c1	2%	i	?	-15%	-12%
CN(CC(=O)Nc1ccccc1Br)C(=O)c1cccc(S(=O)(=O)N2CCc3ccccc32)c1	?	i	18µM*	5%	.
O=C(Cn1ncc(Cl)c(Cl)c1=O)c1ccc2c(c1)OCCO2	2.9µM*	?	21µM*	?	?
O=C(Nc1cc(Cl)ccc1O)c1snnc1-c1ccccc1	?	18µM*	8.2µM*	1%	-24%
Cc1ccc(NC(=O)Cn2c(-c3cncs3)nc3ccccc32)cc1Br	.	i	i	.	.
O=C(Nc1cc(S(=O)(=O)N2CCOCC2)ccc1N1CCOCC1)c1ccc([N+](=O)[O-])s1	?	?	?	?	21µM*
COc1cc(OC)c(NC(=O)c2cc3c(=O)oc4ccc(C)cc4c3s2)cc1Cl	.	i	?	.	.
CCOc1ccc(-c2cc3c(=O)n(Cc4nc(-c5ccc(OCC)c(OC)c5)oc4C)ccn3n2)cc1Cl	.	i	i	.	.
COc1ccc(OC)c(-c2cc(C(=O)Nc3cc(C)n(Cc4ccc(Cl)cc4)n3)no2)c1	-11%	?	i	3%	21µM*
COc1ccc(CNC(=O)C(C)Sc2nc3ccccc3c(=O)n2CC2CCCO2)cc1 (stereo unspecified)	-2%	i	5.8µM*	-3%	3%
CC1=NNC(=O)/C1=C\c1cn(-c2ccccc2)nc1-c1ccccc1	3.7µM*	?	?	10%	?
O=C(Cc1ccccc1)N/N=C/c1ccc([N+](=O)[O-])s1	?	?	15µM*	?	3%
O=C(Cn1cc(C(F)(F)F)ccc1=O)N/N=C/c1ccc(F)cc1	3%	i	i	10%	-7%
COc1ccc(NS(=O)(=O)c2ccc(Cl)c(NC(=O)c3cccnc3Cl)c2)cc1	12%	i	21µM*	14%	?
O=C(CCc1nc2ccccc2s1)N1CCN(c2ccccc2)CC1	10%	i	i	-1%	-15%
Cc1cc(C(=O)CN2C(=O)C(=O)N(Cc3ccccc3)C2=O)c(C)n1CC1COc2ccccc2O1 (stereo unspecified)	4.6µM*	i	i	14%	6.5µM*
COc1cc(Cl)ccc1OC1(C)CCN(Cc2ccc(SC)cc2)C1 (stereo unspecified)	.	i	i	.	.
CCOC(=O)c1[nH]c(C)c(C(=O)NCc2cccc(OC)c2)c1C	.	i	i	.	.
CCc1ccccc1NC(=O)C1CCN(c2nc3ccccc3[nH]2)CC1	.	i	i	.	.
COc1ccc(OC)c(CNS(=O)(=O)c2ccc3[nH]c4c(c3c2)CCCCC4)c1	.	?	21µM*	.	.
O=C(Nc1cccc(Cl)c1)c1csc([C@@H]2C[C@H](O)[C@@H](CO)O2)n1	.	i	i	.	.
